# PubChem BioAssay AID1566 (Sanford-Burnham Center for Chemical Genomics, 2009)
# Screen size: about 290,000 compounds; about 1,800 (0.62%) were called active. This excerpt belongs to a sample that is enriched for actives. Values without a mark were called inactive. Rule as the data show it: active = inhibition above about 50%; inactive = the rest.
# Test: inhibition of NOD2-driven NF-kB reporter – cell-based, luminescence, uHTS, HEK293 (AID 1566)
# Settings: HEK293 NOD2/NF-kB luciferase reporter, at 4 µM, hits give high values
row,SMILES,inhibition
1,O=C(Oc1c(Cl)cc(Cl)c2cccnc12)c1cccc([N+](=O)[O-])c1,96.1% (active)
2,Cc1ccc(NC(=O)CSc2ncnc3ccccc23)cc1S(=O)(=O)N1CCCCCC1,40.3%
3,Cn1nc(C(=O)N2CCC(C(N)=O)CC2)c2c1-c1ccccc1SC2,12.9%
4,O=C(Nc1ccccc1)Nc1cccc(C(F)(F)F)c1,-38.6%
5,O=C(CC1C(=O)NCCN1C(=O)Nc1ccc(Cl)cc1)Nc1ccc(F)cc1 (stereo unspecified),8.1%
6,N#CCSc1nc(Nc2ccc3c(c2)OCO3)c2ccccc2n1,22%
7,Oc1ccc(Br)cc1CNc1nccs1,-5.1%
8,O=C(N/N=C/c1ccccc1O)NC12CC3CC(CC(C3)C1)C2,-29.5%
9,Clc1ccc(Nc2nc(N3CCOCC3)nc(N3CCOCC3)n2)cc1Cl,8.7%
10,COc1ccc(S(=O)(=O)NCc2cccnc2)cc1OC,6.9%
11,FC(F)(F)c1ccc(N2CCN(c3cc(-c4ccccc4)nc4ncnn34)CC2)nc1,52% (active)
12,Cc1c(/C(O)=C2/C(=O)C(=O)N(CCN(C)C)C2c2ccc(C(C)C)cc2)cnn1-c1ccccc1 (stereo unspecified),28.4%
13,CCOC(=O)c1sc2nc(C)nc(NCc3ccc(F)cc3)c2c1C,45.8%
14,COc1ccc(-n2c(C)cc(/C=C3\SC(=S)NC3=O)c2C)cc1,-195%
15,CC(C)(C)c1ccc(OC(=O)Nc2ccc(O)c(C(=O)O)c2)cc1,51.6% (active)
16,O=C(N/N=C/c1ccc([N+](=O)[O-])o1)C1CCCC1,60.2% (active)
17,CCCCCC(=O)N/N=C/c1ccc([N+](=O)[O-])o1,28.5%
18,CNC(=S)NC1CC2CCC(C1)N2Cc1ccccc1 (stereo unspecified),0.2%
19,Cc1cc(OCC(=O)NCCc2ccc(S(N)(=O)=O)cc2)c2c(C)c(C)c(=O)oc2c1,8.3%
20,CCOC(=O)CC1C(=O)NCCN1c1nc2c(C)cccn2c(=O)c1/C=C1\SC(=S)N(C(C)CC)C1=O (stereo unspecified),49%
21,O=C(O)c1cccc(CN2C(=O)S/C(=C/c3cccc([N+](=O)[O-])c3)C2=O)c1,-10.3%
22,CC(=O)c1cc(CC=C(C)C)c(O)cc1O,30.8%
23,CCCOc1ccc(/C=N/Nc2ccccc2[N+](=O)[O-])c(OCCC)c1,30.3%

row,SMILES,inhibition
1,O=C(CCS(=O)(=O)c1ccccc1)NC12CC3CC(CC(C3)C1)C2,-42.4%
2,CC(C)(C)c1ccc(C(=O)Nc2ccc(NC(=O)C(=O)O)cc2)o1,9.4%
3,Cc1cc(C)c(C#N)c(SCc2nnc(-c3ccccc3[N+](=O)[O-])o2)n1,-197%
4,O=C(CC(Nc1ccc(Cl)cc1Cl)C(=O)O)c1ccccc1 (stereo unspecified),61.2% (active)
5,CCOC(=O)c1ccc(NC(=O)c2ccc(NC(=O)C3CCCO3)cc2)cc1 (stereo unspecified),51.3% (active)
6,Nc1nc(-c2cccs2)c(CC(=O)O)s1,4.5%
7,CC1(C)CC1C(=O)Nc1ccc([N+](=O)[O-])cc1Br (stereo unspecified),9.5%
8,Cc1cc(C2=NNC(=NC3CC3)SC2)c(C)n1Cc1ccco1,85.3% (active)
9,CCOCCCNS(=O)(=O)c1ccc(NC(=O)c2ccccc2)cc1,11.3%
10,CCN(CC)CCCNc1ncnc2ccccc12,9.5%
11,COC(=O)c1ccc2nc(NC(=O)CSCC(=O)OCC(=O)c3ccccc3)sc2c1,-10.5%
12,CC1CCCC(NCC(O)COC(c2ccc(F)cc2)c2ccc(F)cc2)C1C (stereo unspecified),0.7%
13,CC(=O)N/C(N)=N/c1nc2cc(C)ccc2o1,-93.3%
14,COCCn1c(Cc2cccn2C)nnc1SCC(=O)NCc1ccc2c(c1)OCO2,5.3%
15,Cc1ccc(-c2nc3n(n2)Cc2ccccc2-3)cc1,-79.2%
16,O=C(NCCNc1ccnc2cc(Cl)ccc12)c1ccccc1F,54.8% (active)
17,Cc1cc(/C=c2\sc3nc4ccccc4n3c2=O)c(C)n1-c1ccc(C(=O)O)cc1,-0.4%
18,COc1ccc(OCCSc2nc(C)c(Cc3ccccc3)c(=O)[nH]2)cc1,25.5%
19,CCCCCCCCCc1nc2sc3c(c2c(=O)n1NC(=O)c1ccccc1[N+](=O)[O-])CC(C)(C)OC3,12.2%
20,Cc1ccccc1N=C1NC(=O)/C(=C/c2cccn2-c2cccc(C(=O)O)c2)S1,10.7%
21,CCOC(=O)c1cccc(NC(=O)c2ccc(NC(=O)C3CCCO3)cc2)c1 (stereo unspecified),5.8%
22,CCOc1ccccc1NC(=S)N(CCN(C)C)C(C)c1ccncc1 (stereo unspecified),-15.1%
23,C=CCNC(=O)c1c(Cl)cccc1Cl,11.9%

row,SMILES,inhibition
1,C/C(=N\NC(=O)c1ccc(COc2ccccc2)cc1)c1ccncc1,-1.5%
2,CC(C(=O)NC1CCCCCC1)n1cc([N+](=O)[O-])cn1 (stereo unspecified),3.3%
3,COc1ccc(NC(=O)c2cc([N+](=O)[O-])ccc2N2CCCCC2)cc1,-14.3%
4,O=C(C1=C(O)C(=O)N(c2nccs2)C1c1ccccc1)c1cc2ccccc2o1 (stereo unspecified),-20.5%
5,O=C(NCc1ccccc1Cl)C1CCCN(c2ncnc3c2nc2n3CCCCC2)C1 (stereo unspecified),18.9%
6,CN1C=CC(=C2C(=O)c3ccccc3C2=O)C=C1,-99%
7,COc1cc(/C=N\n2cnnc2)ccc1OCC(=O)Nc1ccc(C)cc1,12.5%
8,O=[N+]([O-])c1ccc(-c2c(O)c3ccccc3c3nc4ccccc4nc23)cc1,58.6% (active)
9,COc1ccc(-c2csc(NC(=O)Cc3cc(OC)c(OC)c(OC)c3)n2)cc1OC,22.7%
10,CCOC(=O)C1=C(c2ccccc2)O/C(=C(\C(=O)OC)C(F)(F)F)S1,-23%
11,O=C(N/N=C/c1ccc([N+](=O)[O-])o1)C1CC1,23.5%
12,CCCCCCCCNc1ncnc2ccccc12,55.7% (active)
13,O=C(NCCc1ccc(F)cc1)Nc1ccccc1,-13.6%
14,C/C(=N\NC(N)=S)C1=CCC2C3CC[C@H]4CC(O)CC[C@]4(C)C3CC[C@]12C (stereo partly specified),54.6% (active)
15,Cc1cccc(-c2nc3c(c(SCC(=O)N4CCOCC4)n2)Cc2c(CO)cnc(C)c2O3)c1,42.3%
16,CCOC(=O)c1c(N)sc(C(=O)N(CC)CC)c1C,2.6%
17,Cn1c(=O)c(C(=O)Nc2cnccn2)c(O)c2ccccc21,-39.4%
18,COC(=O)COc1ccc(S(=O)(=O)N2CCCCC2)cc1[N+](=O)[O-],4.8%
19,CC1=NN(C(=O)Cn2ccc([N+](=O)[O-])n2)C(O)(C(F)(F)F)C1 (stereo unspecified),12.1%
20,COc1ccc(-n2c(C)cc(C3=NNC(=NC4CC4)SC3)c2C)cc1,-16.5%
21,COc1cc(SC)ccc1C(=O)Nc1nccs1,-159%
22,Cc1ccccc1C(=O)N1CCN(c2ccc(NC(=O)c3ccc4c(c3)OCO4)cc2)CC1,-42.4%
23,Cc1ccccc1N/N=C/c1sc(=O)n(Cc2cccc(C(=O)O)c2)c1Cl,51.6% (active)

row,SMILES,inhibition
1,COc1ccc(Cn2c(C3CC3)nc3ccc(NC(=O)c4ccco4)cc3c2=O)cc1,-43.8%
2,CCOc1ccc(NC(=O)Nc2ccon2)cc1,-25.3%
3,COc1cc(NS(=O)(=O)c2ccc(N/C=C(\C=O)c3nc4ccccc4o3)cc2)nc(OC)n1,11%
4,Cc1ccc(-c2nc(CS(=O)CC(=O)NCCCN3CCN(Cc4ccccc4)CC3)c(C)o2)cc1 (stereo unspecified),28.9%
5,O=C1c2[nH]nc(-c3ccccc3O)c2C(c2cccc(O)c2)N1Cc1ccco1 (stereo unspecified),24.7%
6,Cn1c(NC2CCCCC2)cc(=O)n(C)c1=O,15.2%
7,Cc1ccc(CN(CC(=O)NCCc2ccccc2)C(=O)CCCC(=O)Nc2cc(C)on2)cc1,-8.6%
8,Cc1cc(C2=NNC(=Nc3ccccc3)SC2)c(C)n1C,-60.1%
9,Cn1c(Oc2ccc(Cl)cc2)c(C=O)c2ccccc21,48.5%
10,CNC(=O)CN(c1cc([N+](=O)[O-])ccc1OC)S(C)(=O)=O,12.6%
11,CCOC(=O)c1nc2sc3c(c2c(=O)[nH]1)CCC(C)C3 (stereo unspecified),45.5%
12,O=C(N/N=C/c1ccco1)c1ccc(NC(=O)c2ccccc2Cl)cc1,-2.4%
13,COCCn1c(C)cc(C2=NNC(=NC(C)(C)C)SC2)c1C,4.6%
14,COc1ccc(N2C(N)=NC(N)=NC2(C)C)cc1,-2.7%
15,CCc1nnc(NC(=O)CSc2nc(C)cc(C)c2C#N)s1,-111%
16,CCn1c(=O)cc(OCC(=O)N2CCc3ccccc32)c2ccccc21,17.9%
17,O=C(NCCN1CCOCC1)c1ccccc1N1C(=O)[C@@H]2Cc3c([nH]c4ccccc34)C(c3ccccc3)N2C1=O (stereo partly specified),5.2%
18,CCOC(=O)CNC(=O)CSc1ccc2nnc(-c3ccc(F)cc3)n2n1,8.4%
19,CC(=O)Nc1ccc(NC(=O)CSc2nc3c([nH]c4ccccc43)c(=O)n2-c2ccccc2F)cc1,34.3%
20,C/C(CC(=O)Nc1ccc(Cl)c(Cl)c1)=N\NC(N)=S,-15.1%
21,Cc1cccc(NC(=O)CCC(=O)Nc2nnc(C(F)(F)F)s2)c1,8.6%
22,Cc1ccc(NC(=O)c2ccc3c(c2)OCCO3)cc1S(=O)(=O)Nc1cccc(Cl)c1,10.3%
